The values below come from PubChem BioAssay (Tox21).

A short description of assay [1]: qHTS assay to identify small molecule agonists of the vitamin D receptor (VDR) signaling pathway - cell viability counter screen (AID 743224). Note: series mostly up to about 63 µM; % is set by controls: 0 for no effect and ±100 for the full control effect; nearly all actives have a fitted effect of over 50% in size. An outline of the steps:
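Here cell health was gauged by luminescent ATP detection (CellTiter-Glo, 30 min RT) in VDR-bla cells that had been incubated with test compounds for 16 h at 37C and 5% CO2.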
A general note: qHTS replaces the single test concentration by a dilution series.

Assay [2] in a line: qHTS assay to identify small molecule antagonists of the vitamin D receptor (VDR) signaling pathway - cell viability counter screen (AID 743225). Note: nearly all actives have a fitted effect of over 50% in size. Note: potency is the fitted concentration of half-maximal effect. An outline of the steps: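 Cells (VDR-UAS-bla HEK 293T) are plated, rested 4 h at 37C, dosed with compound and 3 nM final 1-alpha,25-dihydroxy vitamin D3, and incubated 16 h. Viability is taken from CellTiter-Glo luminescence in the reporter wells.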

Assay [3] in a line: qHTS assay to identify small molecule agonists of the NFkB signaling pathway - cell viability counter screen (AID 1159515; calls by dose curve; note: series mostly up to about 61 µM; % is set by controls: 0 for no effect and ±100 for the full control effect; nearly all actives have a fitted effect of over 55% in size). An outline of the steps: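 5 hr compound treatment of NFkB-bla ME-180 cells (2,000/well, seeded overnight beforehand), followed by reporter substrate for 1.5 hr. CellTiter-Glo added afterward; luminescence after 30 min RT.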
Assay [4] is described as follows: qHTS assay to identify small molecule agonists of the endoplasmic reticulum stress response signaling pathway (AID 1159516; active = well fitted activation curve with a large enough effect in the signal ratio in the repeat runs, not every such curve was filed as active; the % refers to the signal ratio; note: % is set by controls: 0 for no effect and ±100 for the full control effect). An outline of the steps:
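Reporter HeLa cells (ESRE-beta-lactamase) underwent 5 hr compound incubation at 37 C and 5% CO2 in quantitative HTS format. Detection followed 2 hr of FRET substrate loading at room temperature.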

A short description of assay [5]: qHTS assay to identify small molecule agonists of the endoplasmic reticulum stress response signaling pathway - cell viability counter screen (AID 1159517; calls by dose curve;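 note: HeLa cells carrying an ER stress response element beta-lactamase reporter; series mostly up to about 61 µM; % is set by controls: 0 for no effect and ±100 for the full control effect; nearly all actives have a fitted effect of over 50% in size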). An outline of the steps: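 ESRE-bla HeLa cells, 1,500 per well, seeded overnight then treated with compounds for 5 hr at 37 C. After the beta-lactamase read, viability in the same wells is measured by CellTiter-Glo luminescence after 30 min at room temperature.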

A short description of assay [6]: qHTS assay to identify small molecule antagonists of the retinoid-related orphan receptor gamma (ROR-gamma) signaling pathway - cell viability counter screen (AID 1159520). Note: nearly all actives have a fitted effect of over 50% in size. Note: potency is the fitted concentration of half-maximal effect. An outline of the steps:
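Tet-on ROR gamma CHO cells were given compounds for 2 hr, then doxycycline hyclate at 1 uM final, and incubated 16 hr at 37 C. Viability was measured as ATP content by CellTiter-Glo luminescence.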

The target in assay [7] is Nuclear receptor ROR-gamma (Homo sapiens) (UniProt P51449). Nature of the assay: qHTS assay to identify small molecule antagonists of the retinoid-related orphan receptor gamma (ROR-gamma) signaling pathway (AID 1159521). An outline of the steps: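 RORγ antagonism is scored from reduced reporter luminescence in Tet-on CHO cells. Induction used 1 uM final doxycycline hyclate for 16 h at 37 C, following a 2 h compound exposure.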

Assay [8] is described as follows: qHTS assay to identify small molecule agonists of the AP-1 signaling pathway - cell viability counter screen (AID 1159525; calls by dose curve; note: nearly all actives have a fitted effect of over 55% in size; note: potency is the fitted concentration of half-maximal effect). An outline of the steps:
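AP-1-bla ME-180 cells in Opti-MEM with 0.5% dialyzed FBS, compound exposure 5 h at 37 C in 15-point titration. Viability read in the same wells as ATP content by CellTiter-Glo luminescence, normalised to tetra-n-octylammonium bromide and DMSO controls.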

A short description of assay [9]: qHTS assay to identify small molecule agonists of the AP-1 signaling pathway (AID 1159526; calls by dose curve; note: % is set by controls: 0 for no effect and ±100 for the full control effect).
The target in assay [10] is Retinoic acid receptor RXR-alpha (Homo sapiens) (UniProt P19793). In words: qHTS assay to identify small molecule agonists of the RXR signaling pathway (AID 1159527; calls by dose curve; note: % is set by controls: 0 for no effect and ±100 for the full control effect; nearly all actives have a fitted effect of over 35% in size). An outline of the steps: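 qHTS of the Tox21 10K library in GeneBLAzer RXR-alpha HEK 293T cells carrying a beta-lactamase reporter […]; 16 hr treatment, 9-cis retinoic acid as agonist control, FRET read-out.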
Chain of Retinoic acid receptor RXR-alpha (Homo sapiens) (P19793 whole entry, looked up): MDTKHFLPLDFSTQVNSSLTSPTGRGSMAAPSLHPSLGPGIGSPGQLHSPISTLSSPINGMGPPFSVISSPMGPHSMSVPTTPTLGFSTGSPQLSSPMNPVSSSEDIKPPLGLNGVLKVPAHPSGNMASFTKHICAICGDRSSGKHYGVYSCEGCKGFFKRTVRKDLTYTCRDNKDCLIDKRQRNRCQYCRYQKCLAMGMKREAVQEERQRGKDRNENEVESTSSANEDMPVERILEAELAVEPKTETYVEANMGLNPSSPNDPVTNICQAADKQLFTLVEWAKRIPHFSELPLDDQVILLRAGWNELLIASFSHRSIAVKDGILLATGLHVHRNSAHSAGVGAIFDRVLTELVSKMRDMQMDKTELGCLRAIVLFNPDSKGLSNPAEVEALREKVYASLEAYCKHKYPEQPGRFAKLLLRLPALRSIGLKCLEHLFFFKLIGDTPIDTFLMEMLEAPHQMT

Assay [11] in a line: qHTS assay to identify small molecule agonists of the RXR signaling pathway - cell viability counter screen (AID 1159529). Note: nearly all actives have a fitted effect of over 50% in size. Note: potency is the fitted concentration of half-maximal effect. An outline of the steps: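 Cell viability is measured by CellTiter-Glo luminescence, 30 min at room temperature, in wells already read for beta-lactamase. Engineered HEK 293T cells (RXR-alpha-UAS-bla) are dosed 16 hr at 37 C. Tetraoctyl ammonium bromide serves as positive control.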

Assay [12] can be described thus: qHTS assay to identify small molecule antagonists of the retinoid acid receptor (RAR) signaling pathway - cell viability counter screen (AID 1159551). Note: nearly all actives have a fitted effect of over 35% in size. Note: potency is the fitted concentration of half-maximal effect. An outline of the steps:
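Seed C3RL4 cells; next day add compound, then retinol to 1 uM final; incubate 6 h at 37 C; add CellTiter-Glo; read luminescence after 30 min at RT.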

Assay [13] in a line: qHTS assay to identify small molecule antagonists of the retinoic acid receptor (RAR) signaling pathway (AID 1159552; note: nearly all actives have a fitted effect of over 50% in size; note: potency is the fitted concentration of half-maximal effect). An outline of the steps:
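Quantitative HTS in C3RL4 RARE-luciferase reporter cells. Compounds were added with 1 uM (final) retinol; luminescence was read after 6 hr.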

Assay [14] can be described thus: qHTS assay to identify small molecule agonists of the retinoic acid receptor (RAR) signaling pathway (AID 1159553). Note: potency is the fitted concentration of half-maximal effect. An outline of the steps:
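Activation of retinol signaling was monitored via a RARE luciferase reporter in C3RL4 cells. After 6 hr compound treatment at 37 C, detection reagent was added for 30 min at room temperature before luminescence reading.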

The nature of assay [15]: qHTS assay to identify small molecule agonists of the NFkB signaling pathway (AID 1159509; active = well fitted curve in the direction sought with a large enough effect in the signal ratio in the repeat runs, not every such curve was filed as active; the % refers to the signal ratio; note: series mostly up to about 61 µM; % is set by controls: 0 for no effect and ±100 for the full control effect). An outline of the steps:
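ME-180 NFkB-bla, 2,000 cells/well, overnight plating; cpd pinned in DMSO, 5 h 37 C; B/G FRET substrate 1.5 h RT; ex 405, em 460/530 nm.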

Assay [16] is described as follows: qHTS assay to identify small molecule antagonists of the estrogen related receptor (ERR) signaling pathway - cell viability counter screen (AID 1224818).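 Note: series mostly up to about 46 µM; viability measured after 17.5 h of compound exposure; % is set by controls: 0 for no effect and ±100 for the full control effect.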 An outline of the steps: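 In the same ERR cell assay, compound-treated wells (17.5 h, 37 C) were multiplexed with a fluorogenic viability reagent, CellTiter-Fluor, read after 30 min to flag cytotoxic substances.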

A short description of assay [17]: qHTS assay to identify small molecule agonists of the estrogen related receptor (ERR) signaling pathway (AID 1224820). Note: % is set by controls: 0 for no effect and ±100 for the full control effect. An outline of the steps: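 Cells: ERR line from NTP, 2,000/well. Pre-incubation 6 h, 37 C/5% CO2. Compound (DMSO) pin transfer, 18 h 37 C. One-Glo, 30 min RT, luminescence.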
Assay [18] has as its system estrogen-related receptor alpha (ERRalpha) with PGC-1alpha coactivator, human. Nature of the assay: qHTS assay to identify small molecule antagonists of the estrogen related receptor signaling pathway with the pleiotropic PPARgamma coactivator (PGC) (AID 1224821; calls by dose curve). An outline of the steps: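 Luminescent read-out (One-Glo, 30 min at room temperature) following 18 h treatment of PGC/ERR cells at 37 C with compounds delivered in DMSO. Cells had settled 6 h at 37 C/5% CO2 before dosing.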

Assay [19] can be described thus: qHTS assay to identify small molecule antagonists of the estrogen related receptor signaling pathway with the pleiotropic PPARgamma coactivator (PGC) cell viability counter screen (AID 1224822). An outline of the steps: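 Compounds in DMSO, with positive and negative controls, were applied to PGC/ERR cells (2,000/well) and left 17.5 h at 37 C before CellTiter-Fluor detection.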

Assay [20] in a line: qHTS assay to identify small molecule agonists of the estrogen related receptor signaling pathway with the pleiotropic PPARgamma coactivator (PGC) (AID 1224823). Note: % is set by controls: 0 for no effect and ±100 for the full control effect. An outline of the steps: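 Steps: plate PGC/ERR cells at 2,000 cells/well; incubate 6 h, 37 C/5% CO2; pin-transfer compounds (DMSO); incubate 18 h, 37 C; add One-Glo; 30 min RT; read luminescence.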

SMILES strings stand for the structures. Results filed as inconclusive are left out. A number with no mark means an inactive call. Calls of active or inactive are those of the source. Unless noted, calls come from the whole dose curve; as a rule, active = well fitted curve in the direction sought with a large enough effect in the repeat runs; inconclusive = weak or mixed curves; inactive = no such curve, though single readings can be large; an effect the other way counts as inactive or inconclusive.

As for `CCN(CC)C(=O)c1cccc(C)c1`, the Potency entry in assay [1], in assay [2], in [3], in [4], in assay [5] and in [6] was “inactive” in each case. Further, the Potency entry in assay [7], in assay [8], in assay [9], in assay [10], in assay [11] and in [12] was “inactive” throughout. The Potency entry in [13] and in assay [14] was “inactive” each time.
Regarding `CCN(Cc1c(F)cccc1Cl)c1c([N+](=O)[O-])cc(C(F)(F)F)cc1[N+](=O)[O-]`, the Potency entry in assay [1], in [6], in [7], in assay [12] and in assay [14] was “inactive” throughout. Further, in assay [15], the molecule was called inactive. Besides, in assay [11], the Potency is 9.77 µM (active).
In the case of `CCCCC1(COC(=O)CCC(=O)O)C(=O)N(c2ccccc2)N(c2ccccc2)C1=O`, the Potency entry in assay [1], in [2], in assay [3], in assay [4], in assay [5] and in [6] was “inactive” in each case. Moreover, the Potency entry in assay [7], in assay [8], in [9], in assay [10], in assay [11] and in assay [12] was “inactive” in each case. In addition, the Potency entry in assay [13] and in [14] was “inactive” each time.
Consider `Cc1ncc([N+](=O)[O-])n1CCO`, for which the Potency entry in [1], in assay [2], in [3], in assay [4], in assay [5] and in assay [6] was “inactive” throughout. In addition, the Potency entry in assay [7], in [8], in [9], in assay [10], in [11] and in assay [12] was “inactive” in each case. The Potency result in assay [13] and in [14] was “inactive” throughout.
As to `CC1(C)O[C@@H]2C[C@H]3[C@@H]4CCC5=CC(=O)C=C[C@]5(C)[C@@]4(F)[C@@H](O)C[C@]3(C)[C@]2(C(=O)CO)O1`, the Potency result in [1], in assay [2], in assay [3], in assay [4], in [5] and in assay [6] was “inactive” each time. Also, the Potency result in assay [7], in assay [8], in assay [9], in [10], in assay [11] and in assay [12] was “inactive” throughout. In addition, the Potency result in [13] and in [14] was “inactive” each time.
Consider `C1CCC(C(CC2CCCCN2)C2CCCCC2)CC1` (configuration not stated), for which the Potency was 21.3 µM (active) in assay [2]; 26.6 µM (active) in assay [6]; 23.9 µM (active) in [8]; 23.9 µM (active) in assay [11]; 29.8 µM (active) in assay [12]; 9.44 µM (active) in assay [13]. Also, the result in [15] was inactive.
For `C=C1CC[C@H](O)C/C1=C\C=C1/CCC[C@]2(C)[C@@H]([C@H](C)CCCC(C)C)CC[C@@H]12`, the call in assay [15] was inactive. The Potency in assay [6] is 60.6 µM (active); in assay [11] it was 24.3 µM (active). For the same molecule, the Potency result in [8], in assay [12] and in assay [13] was “inactive” throughout.
Take `Nc1ccc2c(c1)CN1C(=O)c3ccccc3C1=N2`: the Potency entry in [1], in assay [2] and in assay [5] was “inactive” each time. Besides, in [15], the outcome was inactive. In addition, the activity change, negative = inhibition in assay [7] was -8.87% [at 19 µM]. Moreover, the activation in [9] was -1.9% [at 15.8 µM]. Further, the Potency was 14.6 µM (active) in assay [12] and 0.366 µM (active) in assay [14]. Moreover, the activity, negative = inhibition in assay [13] is -41% [at 19 µM].
On to `NS(=O)(=O)c1cc2c(cc1Cl)NCNS2(=O)=O`, for which the Potency result in assay [1], in assay [2], in [3], in assay [4], in assay [5] and in assay [6] was “inactive” each time. For the same molecule, the Potency result in [7], in assay [8], in [9], in assay [10], in assay [11] and in [12] was “inactive” throughout. Moreover, the Potency entry in assay [19] was “inactive”. Moreover, the outcome in assay [16], in [17], in assay [18] and in assay [20] was inactive.
